Results filed as inconclusive are left out. The source made the active and inactive calls. Calls follow the shape of the dose curve; as a rule, active = well fitted inhibition curve with a large enough effect; inconclusive = small, poorly fitted or top-dose-only effect; inactive = flat fitted curve, though single readings scatter.
Each compound was assayed on MCC-26 (assay: qHTS assay to identify novel small-molecules to repurpose for Merkel cell carcinoma treatment (AID 1296009; also: nearly all actives have a fitted effect of over 60% in size)). Details: MCC and control cell lines, CellTiter-Glo viability, 72 h; series mostly up to 46 µM; activity change, negative = cytotoxicity: at the top concentration.
Procedure, shortened: (§1)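 Dose-response viability screen; 72 hr exposure at 37 degree celsius; CellTiter-Glo added, 10 min room temperature, luminescence read; RLUs scaled between no-cell and DMSO wells.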
% is scaled to controls: 0 for no effect and ±100 for the full control effect; potency is read from the fitted curve at half-maximal effect.

Compound | activity change, negative = cytotoxicity | Potency
NC[C@H]1O[C@H](O[C@@H]2[C@@H](O)[C@@H](O[C@H]3O[C@H](CO)[C@@H](O)[C@H](N)[C@@H]3O)[C@H](N)C[C@@H]2N)[C@H](O)[C@@H](O)[C@H]1O | -2.96% (inactive) | –
CCc1cccc(CC)c1NC(=O)N1Cc2[nH]nc(NC(=O)c3ccc(N4CCN(C)CC4)cc3)c2C1 | – | 20.9 µM (active)
CC(=O)O[C@]1(C(C)=O)CC[C@H]2[C@@H]3C=C(Cl)C4=CC(=O)[C@@H]5C[C@H]5[C@]4(C)[C@@H]3CC[C@@]21C | -9.93% (inactive) | –
OC[C@H]1O[C@@H](O[C@H]2[C@@H](O)[C@@](O)(CO)O[C@@H]2CO)[C@H](O)[C@@H](O)[C@@H]1O | -12.8% (inactive) | –
COc1cc(F)c(C(C)C)cc1-c1ccc(C(F)(F)F)cc1CN1C(=O)O[C@H](c2cc(C(F)(F)F)cc(C(F)(F)F)c2)[C@@H]1C | -10.6% (inactive) | –
CCCC1OC2C[C@@H]3[C@H]4CCC5=CC(=O)C=C[C@]5(C)[C@H]4C(O)C[C@]3(C)[C@]2(C(=O)CO)O1 (stereo not given in full) | -11.8% (inactive) | –
COc1cc(CNC(=O)CCCCC=CC(C)C)ccc1O | -10.8% (inactive) | –
C#CCN(C)CC1=Cc2ccccc2Oc2ccccc21 | -2.51% (inactive) | –
O=c1[nH]c(=O)n([C@H]2C[C@@H](O)[C@@H](CO)O2)cc1I | -4% (inactive) | –
CNC(=O)[C@H](CC1=CN=C2C=CCC=C12)NC(=O)[C@@H](CC(=O)NO)CC(C)C | -4.11% (inactive) | –
Cc1cc(C(C)Nc2ccccc2)c2nc(N3CCOCC3)cc(=O)n2c1 (stereo not given) | -3.18% (inactive) | –
CO[C@H]1/C=C\O[C@@]2(C)Oc3c(C)c(O)c4c(O)c(c5c(nc6cc(C)ccn65)c4c3C2=O)NC(=O)C(C)=CC=C[C@H](C)[C@H](O)[C@@H](C)[C@@H](O)[C@@H](C)[C@H](OC(C)=O)[C@H]1C | -4.92% (inactive) | –
CN1CCN(c2cccc(Nc3nc4c(-c5ccc(S(C)(=O)=O)cc5)cccn4n3)c2)CC1 | -1.35% (inactive) | –
CN(C(Cc1ccc(OS(=O)(=O)c2cccc3cnccc23)cc1)C(=O)N1CCN(c2ccccc2)CC1)S(=O)(=O)c1cccc2cnccc12 (stereo not given) | -3.41% (inactive) | –
CCC(=O)OCC(=O)[C@@]1(OC(=O)CC)[C@@H](C)C[C@@H]2[C@H]3CCC4=CC(=O)C=C[C@]4(C)[C@@]3(F)[C@@H](O)C[C@@]21C | -6.6% (inactive) | –
CN(C)N=Nc1nc[nH]c1C(N)=O | 0.42% (inactive) | –
CC(C)(C)c1nc(-c2cccc(NS(=O)(=O)c3c(F)cccc3F)c2F)c(-c2ccnc(N)n2)s1 | 3.22% (inactive) | –
CNC(=O)c1cc(COc2nnc(Nc3ccc(Cl)cc3)c3ccoc23)ccn1 | -7.07% (inactive) | –
CCNC(=O)CCCC=CC[C@@H]1[C@H](C=CC(O)CCc2ccccc2)[C@@H](O)C[C@@H]1O (stereo not given in full) | -3.91% (inactive) | –
O[C@@H](COc1cccc2ncccc12)CN1CCN(C2c3ccccc3[C@@H]3[C@H](c4ccccc42)C3(F)F)CC1 (stereo not given in full) | -15.8% (inactive) | –
CN1CC(=O)NC1=NC(=O)Nc1cccc(Cl)c1 | 3.19% (inactive) | –
CCCCCOC(=O)Nc1nc(=O)n([C@@H]2O[C@H](C)[C@@H](O)C2O)cc1F (stereo not given in full) | -18% (inactive) | –
O=C1Nc2ccc(I)cc2C1=Cc1cc(Br)c(O)c(Br)c1 | -8.07% (inactive) | –
O=S(=O)(O)c1ccc2cc(N=Nc3cc(S(=O)(=O)O)c4cccnc4c3O)ccc2c1 | -12.3% (inactive) | –
CCN(CCO)CCCOc1ccc2c(Nc3cc(CC(=O)Nc4cccc(F)c4)[nH]n3)ncnc2c1 | -11.5% (inactive) | –
CC(C)CN(C[C@@H](O)[C@H](Cc1ccccc1)NC(=O)O[C@H]1CO[C@H]2OCC[C@H]21)S(=O)(=O)c1ccc(N)cc1 | 10.3% (inactive) | –
COc1cc2c(cc1OC)CC(=O)N(CCCN(C)C[C@H]1Cc3cc(OC)c(OC)cc31)CC2 | -3.33% (inactive) | –
OC[C@H]1O[C@@H](OCCc2ccc(O)cc2)[C@H](O)[C@@H](O)[C@H]1O | 4.43% (inactive) | –

These compounds were tested on MKL-1 in the same assay as above. Details: MCC and control cell lines, CellTiter-Glo viability, 72 h; series mostly up to 46 µM; activity change, negative = cytotoxicity: at the top concentration.
Procedure, shortened: as §1

Compound | activity change, negative = cytotoxicity | Potency
CC(=O)O[C@]1(C(C)=O)CC[C@H]2[C@@H]3C=C(Cl)C4=CC(=O)[C@@H]5C[C@H]5[C@]4(C)[C@@H]3CC[C@@]21C | -4.02% (inactive) | –
CON(C)C(=O)N1N=C(c2cc(F)ccc2F)S[C@]1(CCCN)c1ccccc1 | -55.2% (inactive) | –
OC[C@H]1O[C@@H](O[C@H]2[C@@H](O)[C@@](O)(CO)O[C@@H]2CO)[C@H](O)[C@@H](O)[C@@H]1O | -10.6% (inactive) | –
COc1cc(F)c(C(C)C)cc1-c1ccc(C(F)(F)F)cc1CN1C(=O)O[C@H](c2cc(C(F)(F)F)cc(C(F)(F)F)c2)[C@@H]1C | 3.86% (inactive) | –
CCCC1OC2C[C@@H]3[C@H]4CCC5=CC(=O)C=C[C@]5(C)[C@H]4C(O)C[C@]3(C)[C@]2(C(=O)CO)O1 (stereo not given in full) | -1.68% (inactive) | –
COc1cc(CNC(=O)CCCCC=CC(C)C)ccc1O | -1.23% (inactive) | –
C#CCN(C)CC1=Cc2ccccc2Oc2ccccc21 | -15% (inactive) | –
O=c1[nH]c(=O)n([C@H]2C[C@@H](O)[C@@H](CO)O2)cc1I | -4.67% (inactive) | –
CNC(=O)[C@H](CC1=CN=C2C=CCC=C12)NC(=O)[C@@H](CC(=O)NO)CC(C)C | – | 296 nM (active)
Cc1c(C(=O)Nc2ccc(N3C[C@@H](C)O[C@@H](C)C3)nc2)cccc1-c1ccc(OC(F)(F)F)cc1 | 5.61% (inactive) | –
CC(C)(C)c1[nH]cnc1C=c1[nH]c(=O)c(=Cc2ccccc2)[nH]c1=O | -75.9% [at 92.7 µM] (inactive) | –
Nc1ncnc2c1c(-c1cccc(OCc3ccccc3)c1)cn2C1CC(CN2CCC2)C1 (stereo not given) | 2.81% (inactive) | –
Cc1cc(C(C)Nc2ccccc2)c2nc(N3CCOCC3)cc(=O)n2c1 (stereo not given) | 12.1% (inactive) | –
CSc1cccc(Nc2ncc3cc(-c4c(Cl)cccc4Cl)c(=O)n(C)c3n2)c1 | -8.32% (inactive) | –
CN1CCN(c2cccc(Nc3nc4c(-c5ccc(S(C)(=O)=O)cc5)cccn4n3)c2)CC1 | 0.0012% (inactive) | –
CN(C(Cc1ccc(OS(=O)(=O)c2cccc3cnccc23)cc1)C(=O)N1CCN(c2ccccc2)CC1)S(=O)(=O)c1cccc2cnccc12 (stereo not given) | -18.7% (inactive) | –

Compound | activity change, negative = cytotoxicity | Potency
CCC(=O)OCC(=O)[C@@]1(OC(=O)CC)[C@@H](C)C[C@@H]2[C@H]3CCC4=CC(=O)C=C[C@]4(C)[C@@]3(F)[C@@H](O)C[C@@]21C | -2.11% (inactive) | –
CC(C)C[C@@H](N)[C@H](O)C(=O)N[C@H](C(=O)N[C@H](C(=O)N[C@@H](CC(=O)O)C(=O)O)C(C)C)C(C)C | 1.23% (inactive) | –
CN(C)N=Nc1nc[nH]c1C(N)=O | 4.52% (inactive) | –
C[C@@H](O[C@H]1OCCN(Cc2n[nH]c(=O)[nH]2)[C@@H]1c1ccc(F)cc1)c1cc(C(F)(F)F)cc(C(F)(F)F)c1 | -15.1% (inactive) | –
CC(C)(C)c1nc(-c2cccc(NS(=O)(=O)c3c(F)cccc3F)c2F)c(-c2ccnc(N)n2)s1 | -7.26% (inactive) | –
CNC(=O)c1cc(COc2nnc(Nc3ccc(Cl)cc3)c3ccoc23)ccn1 | -0.248% (inactive) | –
CCNC(=O)CCCC=CC[C@@H]1[C@H](C=CC(O)CCc2ccccc2)[C@@H](O)C[C@@H]1O (stereo not given in full) | -2.9% (inactive) | –
Cc1nc(NC(=O)N2CCC[C@@H]2C(N)=O)sc1-c1csc(C(C)(C)C)n1 | -15.1% (inactive) | –
CC(C)[C@H](O)C(=O)N[C@@H](C)C(=O)N[C@@H]1C(=O)N(C)CCc2ccccc21 | -7.15% (inactive) | –
N#CC1(c2cccc(C(=O)Nc3cc(Oc4ccc5nc(NC(=O)C6CC6)sc5n4)ccc3F)c2Cl)CC1 | -4.38% (inactive) | –
CCCCCOC(=O)Nc1nc(=O)n([C@@H]2O[C@H](C)[C@@H](O)C2O)cc1F (stereo not given in full) | -17.6% (inactive) | –
O=C1Nc2ccc(I)cc2C1=Cc1cc(Br)c(O)c(Br)c1 | -4.7% (inactive) | –
O=S(=O)(O)c1ccc2cc(N=Nc3cc(S(=O)(=O)O)c4cccnc4c3O)ccc2c1 | -13.6% (inactive) | –
N#Cc1ccc(Oc2ccc3c(c2)COB3O)cc1 | -2.23% (inactive) | –
COc1cc2c(cc1OC)CC(=O)N(CCCN(C)C[C@H]1Cc3cc(OC)c(OC)cc31)CC2 | -3.21% (inactive) | –
OC[C@H]1O[C@@H](OCCc2ccc(O)cc2)[C@H](O)[C@@H](O)[C@H]1O | -0.453% (inactive) | –

— PubChem BioAssay (NCATS)
